{"source": "PubChem BioAssay", "note": "Values without a mark were called inactive. The rule behind the calls is not given here."}
{"biological_target": "Pantothenate synthetase (Mycobacterium tuberculosis (strain ATCC 25618 / H37Rv)) (UniProt P9WIL5)", "sequence (P9WIL5 whole entry, looked up)": "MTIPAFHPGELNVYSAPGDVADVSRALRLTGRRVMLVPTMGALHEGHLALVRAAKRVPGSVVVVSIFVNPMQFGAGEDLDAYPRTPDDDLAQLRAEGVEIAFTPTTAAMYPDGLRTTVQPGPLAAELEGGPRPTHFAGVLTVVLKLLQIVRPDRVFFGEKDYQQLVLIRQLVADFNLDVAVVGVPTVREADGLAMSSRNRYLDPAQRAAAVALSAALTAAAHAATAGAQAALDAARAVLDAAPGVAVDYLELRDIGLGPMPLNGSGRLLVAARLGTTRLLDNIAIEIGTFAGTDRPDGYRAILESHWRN", "assay": "Coupled enzyme confirmation of inhibitors against recombinant Mtb PanC (AID 375);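 note: 0% = full reaction with vehicle and 100% = no enzyme background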", "conditions": "coupled enzyme assay; at 10 µM, stronger effect = higher value", "units": {"inhibition": "%"}}
{"smiles": "CCOc1ccc2[nH]c(=O)c(CN(Cc3nnnn3CCc3ccccc3)CC3CCCO3)cc2c1", "note": "(stereo not given)", "inhibition": 0}
{"smiles": "CC(C)(C)c1ccc(C(=O)Nc2cnccn2)cc1", "inhibition": 2}
{"smiles": "CC(=O)Nc1ccc(S(=O)(=O)N2CCN(Cc3ccncc3)CC2)cc1", "inhibition": 8}
{"smiles": "O=C(CSc1nnc(Cc2cccs2)n1Cc1ccco1)Nc1cccc(Cl)c1", "inhibition": 0}
{"smiles": "CC(C(=O)Nc1ccccc1-c1ccccc1)N1CCN(C(=O)c2ccco2)CC1", "note": "(stereo not given)", "inhibition": 0}
{"smiles": "O=C(Nc1ccccc1N1CCOCC1)c1ccc2ccccc2n1", "inhibition": 0}
{"smiles": "O=C1C2CC=C(Cl)CC2C(=O)N1c1ncn[nH]1", "note": "(stereo not given)", "inhibition": 0}
{"smiles": "CC1=C(C(=O)NCc2ccccc2)C(c2ccccc2OCC(N)=O)NC(=O)N1", "note": "(stereo not given)", "inhibition": 0}
{"smiles": "CC(=O)NCCn1c(SCC(=O)NCC2CCCO2)nc2ccccc2c1=O", "note": "(stereo not given)", "inhibition": 0}
{"smiles": "CC(C)c1nc(NCC2CCCO2)c(C#N)c2c1COC(C)(C)C2", "note": "(stereo not given)", "inhibition": 3}
{"smiles": "C(=C\\c1ccccc1)/CN1CCN(C(c2ccccc2)c2ccccc2)CC1", "inhibition": 0}
{"smiles": "CCOc1cc(C(=O)N2CCN=C2SC)cc(OCC)c1OCC", "inhibition": 7}
{"smiles": "CC(NC(=O)c1ccco1)c1ccc2c(c1)OCCO2", "note": "(stereo not given)", "inhibition": 0}
{"smiles": "COc1cccc2sc(NC(=O)c3ccc(S(=O)(=O)N4CCOCC4)cc3)nc12", "inhibition": 1}
{"smiles": "c1ccc2c(c1)nc(NC1CCCCC1)c1nncn12", "inhibition": 0}
{"smiles": "CCOC(=O)c1sc(NC(=O)CNC(=O)Cn2cnc3sc(C)c(C)c3c2=O)nc1C", "inhibition": 0}
{"smiles": "O=C(NCc1ccco1)c1cc2cc3ccc(Cl)cc3nc2o1", "inhibition": 4}
{"smiles": "COc1ccccc1OCCCCNCCO", "inhibition": 0}
{"smiles": "N#CCCN(C(=O)Nc1ccc(Cl)cc1)c1ccccc1", "inhibition": 1}
{"smiles": "Cc1sc2nc(SCC(=O)Nc3c(C)n(C)n(-c4ccccc4)c3=O)n(C)c(=O)c2c1C", "inhibition": 0}
{"smiles": "N#Cc1cnc(SCC(=O)c2ccccc2)nc1N", "inhibition": 2}
{"smiles": "CCN1C(=O)N(CC)C2C1N(C(C)=O)C(=O)N2C(C)=O", "note": "(stereo not given)", "inhibition": 0}
{"smiles": "CCOc1ccc(C(=O)N(CN2CCCC2=O)c2ccc(C)cc2)cc1", "inhibition": 0}
{"smiles": "CCOC(=O)Nc1ccc(NS(=O)(=O)c2ccc(C)cc2)cc1", "inhibition": 0}
{"smiles": "COC(=O)c1c(O)ccc(Oc2ccccc2)c1C(=O)OC", "inhibition": 0}
{"smiles": "O=C(Cn1ccc2ccccc2c1=O)NCCC(=O)N1CCN(C(=O)c2ccco2)CC1", "inhibition": 9}
{"smiles": "CN(CC(=O)Nc1sccc1C#N)C1CCCCC1", "inhibition": 0}
{"smiles": "O=C(C1CCN(c2nnnn2-c2ccccc2)CC1)N1CCN(c2ccccc2)CC1", "inhibition": 0}
{"smiles": "CCCOC(=O)C1C2C=CC3(CN(c4cccc(Cl)c4)C(=O)C13)O2", "note": "(stereo not given)", "inhibition": 0}
{"smiles": "CCOC(=O)c1cccc(NC(=O)CSc2nc3ccccc3c(=O)n2CC)c1", "inhibition": 0}
{"smiles": "Cc1cc(=O)n2[nH]c(-c3ccc(Cl)cc3)cc2n1", "inhibition": 0}
{"smiles": "COC(=O)COc1nc(C)c(Br)c(OC)n1", "inhibition": 0}
{"smiles": "CC1CCCCN1CCNC(=O)c1ccc2c(=O)n(CCc3ccccc3)c(=O)[nH]c2c1", "note": "(stereo not given)", "inhibition": 0}
{"smiles": "CN(C)c1ccc(C2C3=C(CCCC3=O)OC3=C2C(=O)CCC3)cc1", "inhibition": 0}
{"smiles": "Cc1nn(-c2nc3ccccc3[nH]2)c(N)c1-c1ccccc1", "inhibition": 8}
{"smiles": "COc1ccc(N(CC(=O)Nc2ccc3c(c2)OCCO3)S(=O)(=O)c2cccnc2)cc1", "inhibition": 0}
{"smiles": "CCc1c(C)nc2ncnn2c1NCCc1ccc(OC)c(OC)c1", "inhibition": 0}
{"smiles": "S=c1[nH]nc(Cc2ccccc2)n1-c1ccccc1", "inhibition": 1}
{"smiles": "COC(=O)c1ccc(N2C(=O)CC(N3CCN(C(=O)c4ccco4)CC3)C2=O)cc1", "note": "(stereo not given)", "inhibition": 0}
{"smiles": "CC(C)(C)c1cc(NS(=O)(=O)c2ccc3c(c2)OCCO3)on1", "inhibition": 0}
